The panel holds about 83,000 compounds, 20% with a hit somewhere; the sample as a whole holds those more often.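 Single-concentration screen, 48 h exposure, 96-well plates. Endpoint: percent growth. Below 10 = active.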 The source made the active and inactive calls.
Assays:
Test in all cases: NCI-60 one-dose screen, 48 h (100 = growth as untreated, 0 = no growth, -100 = all killed)
RPMI-8226 leukemia = settings: 10 µM unless noted
OVCAR-8 ovarian = settings: 10 µM unless noted
OVCAR-5 ovarian = settings: 10 µM unless noted
OVCAR-4 ovarian = settings: 10 µM unless noted
SK-OV-3 ovarian = settings: 10 µM unless noted
IGROV1 ovarian = settings: 10 µM unless noted
OVCAR-3 ovarian = settings: 10 µM unless noted
HS 578T breast = settings: 10 µM unless noted
NCI/ADR-RES ovarian = settings: 10 µM unless noted
T-47D breast = settings: 10 µM unless noted
BT-549 breast = settings: 10 µM unless noted
MDA-MB-435 melanoma = settings: 10 µM unless noted
SW-620 colon = settings: 10 µM unless noted
MCF7 breast = settings: 10 µM
HCT-116 colon = settings: 10 µM unless noted
HCC-2998 colon = settings: 10 µM unless noted
KM12 colon = settings: 10 µM unless noted

Measured: growth

CCOc1ccc2c(c1)CN(Cc1ccc(Cl)cc1)CO2
inactive: RPMI-8226 leukemia 43.3% | OVCAR-8 ovarian 34.1% | OVCAR-5 ovarian 90.9% | SK-OV-3 ovarian 13.5% | IGROV1 ovarian 71% | OVCAR-3 ovarian 22.2% | NCI/ADR-RES ovarian 43.7% | T-47D breast 52.4% | BT-549 breast 112% | MDA-MB-435 melanoma 64.7% | SW-620 colon 69.6% | MCF7 breast 59.4% | HCT-116 colon 38.7% | HCC-2998 colon 86.4% | KM12 colon 57.7%
active: OVCAR-4 ovarian -27.4% | HS 578T breast -7.66%

O=C(Nc1ncc(Cc2cccc(C(F)(F)F)c2)s1)C1COc2ccccc2O1 (stereo not given)
inactive: RPMI-8226 leukemia 76.9% | OVCAR-8 ovarian 89.9% | OVCAR-5 ovarian 87.4% | OVCAR-4 ovarian 84.6% | SK-OV-3 ovarian 100% | IGROV1 ovarian 86.8% | OVCAR-3 ovarian 90.6% | HS 578T breast 65.4% | NCI/ADR-RES ovarian 87.3% | T-47D breast 67.1% | BT-549 breast 90.7% | MDA-MB-435 melanoma 59.1% | SW-620 colon 81% | MCF7 breast 81.8% | HCT-116 colon 83.3% | HCC-2998 colon 98.5% | KM12 colon 76%

COc1ccc(C(=O)C2CC2c2ccc(Cl)cc2)cc1 (stereo not given)
inactive: RPMI-8226 leukemia 38.4% | OVCAR-8 ovarian 78.2% | OVCAR-5 ovarian 115% | OVCAR-4 ovarian 72.2% | SK-OV-3 ovarian 104% | IGROV1 ovarian 83.7% | OVCAR-3 ovarian 74.7% | HS 578T breast 82.4% | NCI/ADR-RES ovarian 78.9% | T-47D breast 80.8% | BT-549 breast 57.3% | MDA-MB-435 melanoma 95.6% | SW-620 colon 102% | MCF7 breast 103% | HCT-116 colon 77.1% | HCC-2998 colon 98.8% | KM12 colon 68.7%

O=[N+]([O-])c1cc2c(ccc3occc32)o1
active: MDA-MB-435 melanoma -75.1% | MCF7 breast 9.95% | HCT-116 colon 7.94%
inactive: RPMI-8226 leukemia 36.5% | OVCAR-8 ovarian 30% | OVCAR-5 ovarian 72.7% | OVCAR-4 ovarian 66.6% | SK-OV-3 ovarian 14.7% | IGROV1 ovarian 27.1% | OVCAR-3 ovarian 39.4% | HS 578T breast 50.4% | NCI/ADR-RES ovarian 29.2% | T-47D breast 95.1% | BT-549 breast 22% | SW-620 colon 27.6% | HCC-2998 colon 10.9% | KM12 colon 28.6%

COC(=O)C1=C(C)NC(C)=C(C(=O)OC)C(N2C(=O)CCC2=O)C1 (stereo not given)
inactive: RPMI-8226 leukemia 66.8% | OVCAR-8 ovarian 88.7% | OVCAR-5 ovarian 114% | OVCAR-4 ovarian 79.4% | SK-OV-3 ovarian 104% | IGROV1 ovarian 99.3% | OVCAR-3 ovarian 99.6% | HS 578T breast 107% | NCI/ADR-RES ovarian 95.9% | T-47D breast 93.9% | BT-549 breast 79.4% | MDA-MB-435 melanoma 81.7% | SW-620 colon 44.7% | MCF7 breast 69.6% | HCT-116 colon 57.5% | HCC-2998 colon 105%

COc1ccc(N(C)c2nc(N)nc3sc4c(c23)CCCC4)cc1
inactive: RPMI-8226 leukemia 25.3% | OVCAR-8 ovarian 14% | OVCAR-5 ovarian 49.8% | OVCAR-4 ovarian 36.2% | SK-OV-3 ovarian 20.7% | IGROV1 ovarian 17.2% | HS 578T breast 26.9% | T-47D breast 70.3% | BT-549 breast 24% | SW-620 colon 28.7% | MCF7 breast 15.2%
active: OVCAR-3 ovarian 1.77% | NCI/ADR-RES ovarian 2.25% | MDA-MB-435 melanoma -9.59% | HCT-116 colon 1.18% | HCC-2998 colon 7.08%

O=C(Nc1ccc(N2CCNCC2)cn1)c1[nH]ncc1Nc1ncnc2sc3c(c12)CCC3
inactive: OVCAR-5 ovarian 20.7% | SK-OV-3 ovarian 79.8% | IGROV1 ovarian 77.6% | HS 578T breast 73% | NCI/ADR-RES ovarian 42.6% | T-47D breast 43.8% | BT-549 breast 85.4% | HCC-2998 colon 33.8% | KM12 colon 53.4%
active: RPMI-8226 leukemia -38.2% | OVCAR-8 ovarian -38.9% | OVCAR-4 ovarian -53.6% | OVCAR-3 ovarian -39.3% | MDA-MB-435 melanoma -63.2% | SW-620 colon -76.1% | MCF7 breast -34% | HCT-116 colon -75%

COc1ccc(-c2nc(-c3ccccn3)c(-c3ccccn3)n2CC(C)C)cc1OC1CCCC1
active: RPMI-8226 leukemia -1.78% | SK-OV-3 ovarian 8.21%
inactive: OVCAR-8 ovarian 15.7% | OVCAR-5 ovarian 33.8% | OVCAR-4 ovarian 13.5% | IGROV1 ovarian 19.6% | OVCAR-3 ovarian 15.5% | HS 578T breast 43.3% | NCI/ADR-RES ovarian 10.9% | T-47D breast 21.5% | BT-549 breast 38.5% | MDA-MB-435 melanoma 26.9% | SW-620 colon 21.9% | MCF7 breast 10.8% | HCT-116 colon 14.7% | HCC-2998 colon 24.4%

CSc1nc2c(c(=O)n1C)N=C1c3ccccc3C(=O)C1C(c1ccccc1)N2 (stereo not given)
inactive: RPMI-8226 leukemia 94.9% | OVCAR-8 ovarian 77.7% | OVCAR-5 ovarian 87.9% | OVCAR-4 ovarian 72.6% | SK-OV-3 ovarian 72.4% | IGROV1 ovarian 30.4% | OVCAR-3 ovarian 39.4% | HS 578T breast 71.8% | NCI/ADR-RES ovarian 55.8% | T-47D breast 61.9% | BT-549 breast 82.3% | SW-620 colon 70.7% | MCF7 breast 58.7% | HCT-116 colon 71.3% | HCC-2998 colon 64.8% | KM12 colon 63.5%
active: MDA-MB-435 melanoma 7.03%

Reference: PubChem BioAssay (NCI)
